Results reported in PubChem BioAssay AID774 (SRMLSC, 2007).
In all, about 65,000 compounds went through this assay and about 15 (0.02%) were called active.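 Rule for the calls: active = single-dose screening hits from any of four coupled enzyme assays that gave an IC50 when retested across doses; inconclusive = no clear call, values can overlap the other calls; inactive = the rest.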 Only a sample is shown. Non-standard residues stand in square brackets, D forms with d. Residues, ends and D or L forms follow the SMILES beside them. ξ: configuration not given here. ξV = CC(C)C(N)C(=O)O

Assay: NADH-endpoint coupling enzyme inhibition profiling – biochemical, MLSMR library, artefact control, profiling panel (AID 774);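 note: the DPM-DC format reads NADH fluorescence rather than 340 nm absorbance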
Conditions: coupled PK/LDH NADH assays, four targets; at 10 µM; hits give high values

inhibition, inactive:
CC(C)[C@H](NC(=O)Nc1ccc(S(N)(=O)=O)cc1)C(=O)O 2%
C/C(N)=C(\C#N)C(=O)NCCc1ccccn1 5%
O=C(Cn1c(=O)sc2ccccc21)Nc1nc2c(s1)CCCC2 5%
c1ccc2c(c1)OCC(c1nn3cnnc3s1)O2 (stereo not drawn) 3%
COc1cccc(-c2cc3nc4c(c(N5CCC6(CC5)OCCO6)n3n2)CCCC4)c1 4%
C=CCc1cccc2cc(C(=O)N3CCN(C(=O)OCC)CC3)c(=O)oc12 4%
CCOC(=O)CC1C(=O)NCCN1C(=O)COc1ccc(Br)cc1C (stereo not drawn) 4%
Cc1nn(-c2ccccc2)c2[nH]c(C(F)(F)F)cc(=O)c12 3%
O=[n+]1c2c(n([O-])c3cc(Br)ccc31)CCC2 5%
CC(C)CCNc1nc(N2CCCC2)c2c(c1C#N)CCN(C)C2 7%
COc1ccc(N2C(=O)CCC(C(=O)Nc3ccccn3)C2c2ccc(OC)c(OC)c2)cc1 (stereo not drawn) 2%
Cc1ccc(S(=O)(=O)c2nc(NCCCn3ccnc3)sc2Cl)cc1 6%
COc1ccc(N(CC(=O)NC(C)(C)C)C(=O)c2ccco2)cc1 1%
CCOC(=O)c1[nH]c2ccccc2c1N=C(C)N(CC)CC 4%
COc1cccc2c(C)c(C(=O)O)[nH]c12 14%
COCCCNC(=O)c1c(F)c(F)c(F)c(F)c1F 5%
O=C(CCn1c(=O)oc2ccccc21)Nc1ccon1 5%
COc1cc(C2C(C(=O)Nc3ccc(F)cc3)=C(C)Nc3nc(CCCO)nn32)cc(OC)c1OC (stereo not drawn) 9%
OCCCN1c2ccccc2Nc2nnc(-c3ccccc3)cc21 2%
C=C1c2cc(CC)ccc2NC(=O)N1c1ccc(C)cc1 4%
CCc1nnc(NC(=O)CCC(=O)O)s1 1%
COc1cc(-c2nnc(Cn3cc(C(F)(F)F)ccc3=O)o2)cc(OC)c1OC 4%
CCOP1(=O)C=C(C(C)(C)C)OC1c1ccc(F)cc1 (stereo not drawn) 5%
CCN(CC)C(=O)CSc1nnc(-c2ccc(S(=O)(=O)NCc3ccccc3Cl)cc2)o1 6%
CCc1c(C)n([O-])c2c([n+]1=O)CCCCC2 4%
Cc1noc(NS(=O)(=O)c2ccc(N3CC(O)=C(c4ccccc4)C3=N)cc2)c1C 4%
Cn1c(NC(=O)c2ccc3c(c2)OCO3)cc(=O)n(C)c1=O 7%
COC(=O)Cc1c(C)c2ccc(OCC(=O)NCc3ccc4c(c3)OCO4)cc2oc1=O 10%
O=C(CSc1nc2ncccc2[nH]1)Nc1ccc2c(c1)OCCO2 1%
CNC(=O)CSc1nnnn1-c1ccc(C)cc1C 2%
CCC(C(=O)Nc1ncccn1)(C(F)(F)F)C(F)(F)F 1%
COc1ccc(C2/C(=C(/O)c3ccccc3)C(=O)C(=O)N2c2ncccn2)cc1OC (stereo not drawn) 1%
O=C(COC(=O)c1ccccc1C(=O)c1ccccc1)c1ccco1 4%
Cc1cc(C)n(C(=O)c2ccc(S(=O)(=O)N3CCCC3)cc2)n1 4%
CC1(C)CCCC2=C1CC1C(=O)N(c3ccccc3)C(=O)C1C2 (stereo not drawn) 6%
Cc1ccc2cccc(O)c2[n+]1[O-] 10%
CCOc1ccccc1-n1c(SCC(=O)N2CCCC2)nnc1-c1ccoc1C 4%
O=C(CN1C(=O)C2C3C=CC(C3)C2C1=O)NCC1COc2ccccc2O1 (stereo not drawn) 8%
Cn1nnnc1SCc1cc(=O)[nH]c2ccccc12 6%
Cc1cc(OCCN2CCCC2)ccc1C(C)C 14%
CC1(C)CC(=O)c2sc(N)nc2C1 3%
CCOC(=O)C1CCN(C(=O)Cn2cc(C#N)c3ccccc32)CC1 5%
COc1ccc(-c2nn(-c3ccccc3)cc2C(=O)Nc2nc(CC(C)=O)ns2)cc1 4%
CCOC(=O)CCCNC(=O)CN1C(=O)NC(CCc2ccccc2)C1=O (stereo not drawn) 5%
Cc1ccc(CCn2c3c(c4ccccc42)CN(C)CC3)cn1 2%
CC(C)C1Cc2c(sc3c2c(=O)n(-c2ccccc2)c2nncn32)CO1 (stereo not drawn) 3%
CN1c2ccccc2-c2nc3ccccc3n2C1c1ccco1 (stereo not drawn) 6%
C=CCn1c(COc2ccccc2)nnc1SCC(=O)NCC(=O)OCC 3%
Cc1cccc(OCC(O)Cn2c(=N)n(CCN3CCOCC3)c3ccccc32)c1 (stereo not drawn) 6%
C/C(=C\c1ccco1)C1Nc2cccc3cccc(c23)N1 10%
Cc1cc(NC(=O)Nc2ccccc2)n(-c2ccccc2)n1 1%
COc1ccc(Br)cc1/C=N/n1c(C)nnc1C 6%
O=C(Nc1ccccc1N1CCN(C(=O)c2ccccc2)CC1)c1ccc2c(c1)OCO2 4%
C=CCNc1nc(C)nc(OC)n1 3%
CCCCC(CC)C(=O)Nc1ccc(Cl)cn1 (stereo not drawn) 5%
CC(=O)c1c(N2CCOCC2)nc(=S)n(-c2cc(C)ccc2C)c1C 5%
CC(C)CCn1c(CN(C)Cc2ccccc2)nc2c1c(=O)n(C)c(=O)n2C 8%
COC(=O)c1ccc(C2CC(=O)Nc3cc(OC)c(OC)cc32)cc1 (stereo not drawn) 9%
CCOc1ccccc1NC(=O)C1CCC(CNc2c(N3CCOCC3)c(=O)c2=O)CC1 (stereo not drawn) 7%
O=C(CSc1ncccn1)NCCc1ccccc1 5%
COc1ccc(OC)c(NC(=O)CN2CCN(C(=O)c3ccco3)CC2)c1 3%
Cc1cccc(C)c1NC(=O)CCCSc1nnc(-c2ccco2)n1-c1ccccc1 3%
CCOC(=O)c1c(C(C#N)C#N)cc(C)nc1C 7%
Cc1cc(C)c(C(=O)CN2C(=O)CCC2=O)cc1C 5%
Oc1c(C(c2ccco2)N2CCC3(CC2)OCCO3)sc2ncnn12 (stereo not drawn) 3%
CCOC(=O)c1cc2cc(-c3c(C(=O)OCC)oc4cc(O)cc(O)c4c3=O)ccc2o1 3%
O=C(NC1=NCCS1)c1ccc(Cl)s1 10%
c1ccc(-c2noc(-c3cccs3)n2)nc1 3%
CCCOC(=O)Nc1sc2c(c1C(=O)OCC)CCC2 5%
O.O.O.O=S(=O)([O-])OC[C@H]1O[C@@H](O[C@]2(COS(=O)(=O)[O-])O[C@H](OS(=O)(=O)[O-])[C@@H](OS(=O)(=O)[O-])[C@@H]2OS(=O)(=O)[O-])[C@H](OS(=O)(=O)[O-])[C@@H](OS(=O)(=O)[O-])[C@@H]1OS(=O)(=O)[O-].[Al] 1%
CC(=O)c1c(C)n([O-])c2ccccc2[n+]1=O 5%
Cc1ccc2[nH]c3c(c2c1)CN(C(=O)CN1CCN(c2ccccc2)CC1)CC3 3%
CCn1c(SCC(=O)NCc2ccco2)nnc1-c1ccc(N)cc1 3%
COc1ccc2c3c(c(=O)oc2c1OCC(=O)C(C)(C)C)CCCC3 4%
O=C(O)c1ccc(F)c(S(=O)(=O)Nc2ccccc2)c1 6%
CC1CN(Cc2nc3c(c(=O)n(C)c(=O)n3C)n2Cc2cccc(Cl)c2)CC(C)O1 (stereo not drawn) 5%
CC(=O)NC(C(=O)NCC(N)=O)C(C)C (stereo not drawn) (Ac-[ξV]-Gly-NH2) 4%
Cn1c(-c2ccc(C(=O)c3ccccc3)s2)nc2ccccc21 6%
O=C(Oc1ccc2c(c1)CCC2)N1CCOCC1 3%
O=P(c1ccc2c(c1)OCCO2)(N1CCOCC1)N1CCOCC1 0%
CCOc1ccc(OCC)c(NC(=O)C(NS(=O)(=O)c2ccc3c(c2)oc(=O)n3C)C(C)C)c1 (stereo not drawn) 7%
O=C(O)CN1C(=O)CC(Cc2ccccc2)C1=O (stereo not drawn) 1%
CCCc1cc(=O)oc2c(C)c(O)c(CN3CCCCC3)cc12 1%
CO/N=C(\C(=O)N[C@@H]1C(=O)N2C(C(=O)O)=C(COC(C)=O)CS[C@H]12)c1csc(N)n1 (stereo in doubt) 0%
Cc1noc(C)c1S(=O)(=O)N(CC(=O)NCc1ccc(Cl)cc1)c1ccc2c(c1)OCO2 9%
C=CCNC(=O)CCCC(=O)NCC=C 5%
CCCn1c(SCC(=O)Nc2cccc(C(=O)OCC)c2)nnc1-c1ccoc1C 7%
C=CCOc1nc2c(c(=O)n(C)c(=O)n2C)n1Cc1ccc(Cl)cc1Cl 8%
Fc1ccc2nc(Nc3nc4c(s3)CCCC4)sc2c1 3%
C=CCNC(=O)C1CC=CCC1C(=O)O (stereo not drawn) 4%
CCO/C([O-])=N/c1c[n+](N2CCOCC2)no1 1%
COC(=O)Cc1csc(Nc2c(C)n(C)n(-c3ccccc3)c2=O)n1 8%
COc1ccccc1C1/C(=C(/O)c2ccc(C)cc2)C(=O)C(=O)N1Cc1ccco1 (stereo not drawn) 10%
C=CCc1cccc2cc(C(=O)OCC)c(=O)oc12 6%
Cn1c(=O)c2c(nc(OCc3cccnc3)n2Cc2ccccc2)n(C)c1=O 3%
CCOc1ccc(OCC)c(NC(=O)CN(C)S(=O)(=O)c2cccc3nsnc23)c1 4%
O=C(OCC(O)C(O)COC(=O)c1ccccc1)c1ccccc1 (stereo not drawn) 5%
c1ccc2c(CNn3cnnc3)cccc2c1 3%
